GSTO1 counter: blocks human GSTO1 in RBBP9 counter-screen. P78417. 300,000 tested, 1.1% active. AID 1974. recombinant GSTO1, activity-based probe fluorescence polarization. inhibition, % at 5.96 µM;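 active = inhibition above the campaign mean inhibition plus 3 SD, cut at about 35% in these data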
Target sequence (P78417 whole entry, looked up): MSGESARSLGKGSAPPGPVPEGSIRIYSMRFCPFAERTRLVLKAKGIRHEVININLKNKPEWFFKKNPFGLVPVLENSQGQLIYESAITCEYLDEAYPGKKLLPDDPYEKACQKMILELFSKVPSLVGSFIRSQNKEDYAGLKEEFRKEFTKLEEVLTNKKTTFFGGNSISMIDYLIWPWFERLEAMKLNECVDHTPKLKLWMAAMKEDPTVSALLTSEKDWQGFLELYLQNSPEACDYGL
PME-1 primary: blocks human protein phosphatase methylesterase 1; inhibition, % at 5.9 µM; 320,000 tested, 0.53% active; AID 2130; recombinant PME-1, FP-Rh probe fluorescence polarization;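 active = inhibition above the campaign mean of all compounds plus 3 SD, cut at about 26% in these data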;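 also: competitive labeling of PME-1 active site by serine hydrolase directed probe; inhibitors block probe labeling so polarization falls and inhibition rises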
LYPLA1 inh: counter-screen for PME1 inhibitors: inhibitors of human LYPLA1 | O75608 | recombinant LYPLA1, FP-Rh probe fluorescence polarization | inhibition, % at 5.9 µM | 320,000 tested, 0.16% active;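 active = inhibition above the mean of all tested compounds plus 3 SD, set per campaign, cut at about 14% in these data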;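 also: inhibitors block serine hydrolase probe labeling of LYPLA1 so polarization falls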
Target sequence (O75608 whole entry, looked up): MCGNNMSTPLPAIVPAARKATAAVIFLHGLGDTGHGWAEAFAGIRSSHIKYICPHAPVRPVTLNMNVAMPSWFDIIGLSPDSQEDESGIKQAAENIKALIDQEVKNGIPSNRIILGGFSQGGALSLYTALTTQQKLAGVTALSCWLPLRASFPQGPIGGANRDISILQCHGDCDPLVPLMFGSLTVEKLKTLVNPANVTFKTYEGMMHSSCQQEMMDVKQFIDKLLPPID
Fam108B inh: counter-screen for RBBP9 inhibitors: inhibitors of mouse Fam108B; recombinant Fam108B, FP-Rh probe fluorescence polarization; inhibition, % at 9.51 µM; 300,000 tested, 0.33% active;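 active = inhibition above the screen mean inhibition plus 3 SD, computed separately per campaign, cut at about 18% in these data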;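 also: inhibitors lower polarization as less probe binds the enzyme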
PAD4 FP inh: blocks human protein arginine deiminase 4. recombinant PAD4, RCA probe fluorescence polarization. 330,000 tested, 0.41% active. Q9UM07. inhibition, % at 6.36 µM;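 active = percent inhibition above a cutoff equal to the mean of all tested compounds plus 3 SD, cut at about 15% in these data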
LYPLA2 counter: LYPLA2 (human) inhibition in PME1 counter-screen. 320,000 tested, 0.38% active. recombinant LYPLA2, FP-Rh probe fluorescence polarization. AID 2177. inhibition, % at 5.9 µM;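 active = inhibition above the screen-wide mean plus 3 SD, limit set per campaign, cut at about 26% in these data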
GSTO1 confirm: confirmation of human GSTO1 inhibitors | shares compounds with GSTO1 counter | recombinant GSTO1, probe fluorescence polarization | inhibition, % at 5.96 µM | 2,400 tested, 54% active;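 active = inhibition above the primary screen's cutoff, its mean inhibition plus 3 SD, cut at about 35% in these data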;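 also: loss of polarization as inhibitors block binding of rhodamine sulfonate ester activity probe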
GSTO1 recomb ABPP: GSTO1 (human) inhibition by gel ABPP | shares compounds with GSTO1 counter | recombinant GSTO1, gel ABPP SE-Rh probe fluorescence | 130 tested, 30% active | inhibition, % at 1 µM | AID 463110;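 active = inhibition of the enzyme GSTO1 above about 75%, limit read from the data; inactive = inhibition below that limit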
Of the large screens only hits and unclear results are named; the others gave an inactive call (follow-up assays come after a bar, where shown). Shown are actives, neighbours in structure and some others; about 1.8% of the full set was active somewhere.

Cc1ccc(C(=O)OCn2ncc(Cl)c(Cl)c2=O)cc1	GSTO1 counter 45, PAD4 FP inh 20 | GSTO1 confirm 46
O=C1NN(c2ccccc2)C(=O)/C1=C/c1cccs1	GSTO1 counter 63 | GSTO1 confirm inactive
COCCn1cnnc1SCC(=O)Nc1ccc(N2CCCCC2)cc1	none (no result: GSTO1 counter, Fam108B inh)
O=C(NC1CC2CCCC(C1)N2C(=O)Nc1cccc(F)c1)C1CC1 (stereo unspecified)	none
Cc1onc(-c2ccccc2)c1C(=O)NNC(=O)c1ccccc1O	GSTO1 counter 47 | GSTO1 confirm inactive
O=C(NC1(C(F)(F)F)Oc2ccccc2O1)N1CCCC1	GSTO1 counter 48 | GSTO1 confirm inactive
Cc1ccc(C)c(S(=O)(=O)/N=C2\C=C(NS(=O)(=O)c3ccccc3)C(=O)c3ccccc32)c1	GSTO1 counter 82.3 | GSTO1 confirm 48.3
CC(C)(C)c1nn(-c2ccccc2)c2[nH]c(=O)c(CNc3ccc4c(c3)OCCO4)cc12	none
COc1ccc(CCNCc2cc(C)n(-c3ccc(OC)cc3)c2C)cc1	none
O=C(OCC(=O)N1CCC(c2ccccc2)=N1)c1ccc([N+](=O)[O-])s1	GSTO1 counter 58 | GSTO1 confirm inactive
COc1ccc(CC(=O)N2CCN=C2SCc2ccc([N+](=O)[O-])cc2)cc1	none
CCCC[n+]1ccn(C2=C([O-])c3ccccc3C(=O)/C2=N\S(=O)(=O)c2ccccc2)c1	GSTO1 counter 68 | GSTO1 confirm 66
CCOC(=O)c1ccc(NC(=O)Cn2ncc(Cl)c(Cl)c2=O)cc1	none
COc1cccc(/C=N/NC(=O)CNC(=O)c2cccnc2)c1O	none
Cc1c(Cl)cccc1N=Cc1ccc([N+](=O)[O-])s1	GSTO1 counter 39.5 | GSTO1 confirm inactive
COc1ccc(OC)c(CC(=O)Nc2cc(S(=O)(=O)N3CCCCC3)ccc2C)c1	none (no result: GSTO1 counter, Fam108B inh)
COc1ccc(C(NC(=O)CC(C)C)c2c(O)ccc3ccccc23)cc1 (stereo unspecified)	none
O=C(O)COc1ccc(S(=O)(=O)c2ccc(OCC(=O)O)cc2)cc1	none
CCC(C)N(C)Cc1cccc(C2(O)CCN(S(=O)(=O)c3ccc(F)c(C)c3)CC2)c1 (stereo unspecified)	none
CCCNC(=O)c1ccccc1NC(=O)c1cccc(-n2cnnn2)c1	none (no result: GSTO1 counter, Fam108B inh)
CCSc1nnc(NC(=O)C(C(F)(F)F)C(F)(F)F)s1	GSTO1 counter 38 | GSTO1 confirm 48
Cc1cc(C(=O)NC(C)C2CCCO2)c(C)o1 (stereo unspecified)	GSTO1 counter 42 | GSTO1 confirm inactive
CCOC(=O)Cc1c(C)nc2c(-c3ccccc3)c(-c3ccccc3)[nH]n2c1=O	none
CN(Cc1ccc(Cl)s1)C(=O)CCl	GSTO1 counter 92 | GSTO1 confirm 104 | GSTO1 recomb ABPP inactive
COc1ccc(N)cc1-n1c(C)ccc1C	GSTO1 counter 45 | GSTO1 confirm inactive
COC(=O)CCCC1=CC2=C(c3ccccc3)C(=O)C(C)(OC(=O)C3CCCC3)C(=O)C2=CN1C1CCCCC1 (stereo unspecified)	GSTO1 counter 38 | GSTO1 confirm inactive
Cc1nc(C(F)(F)F)c(C(=O)O)cc1-c1nc(-c2ccccc2)cs1	none
ClC(Cl)(c1nnnn1-c1ccccc1)c1nnnn1-c1ccccc1	none
CCOc1ccc(C2C([N+](=O)[O-])=C(C)N(C)C(=O)N2C)cc1OC (stereo unspecified)	none
O=C1N/C(=N\c2ccccn2)SC1Cc1ccccc1Cl (stereo unspecified)	none
Cc1ccc(-c2nc(Nc3cccc(O)c3)c3ccccc3n2)cc1	none
COc1ccc(N(CC2CO2)S(=O)(=O)c2ccc(C)cc2)cc1 (stereo unspecified)	GSTO1 counter 81 | GSTO1 confirm 85 | GSTO1 recomb ABPP inactive
Oc1ccc(-c2nc(-c3ccc(O)c(O)c3)cs2)cc1	GSTO1 counter 47 | GSTO1 confirm inactive
CCOc1ccc(/C=N/Nc2ccccc2)cc1	GSTO1 counter 41 | GSTO1 confirm inactive
CCCCNC(=O)Oc1cc(CCl)on1	GSTO1 counter 83.0 | GSTO1 confirm 91.1 | GSTO1 recomb ABPP inactive
COc1ccc2[nH]cc(C(=O)CCl)c2c1	GSTO1 counter 83 | GSTO1 confirm 100
O=C(CSc1nnc(-c2ccco2)c(-c2ccco2)n1)Nc1ccccc1	GSTO1 counter 42 | GSTO1 confirm inactive
Oc1ccccc1CNCCCN1CCOCC1	none
O=S(=O)(c1ccccc1)N(CC1CO1)c1ccccc1 (stereo unspecified)	GSTO1 counter 71 | GSTO1 confirm 83 | GSTO1 recomb ABPP inactive
O=C1CSc2ccc(S(=O)(=O)CCC(=O)NC3CCCCC3)cc2N1	GSTO1 counter 53 | GSTO1 confirm inactive
CCSc1nnc(-c2ccccc2N=Cc2c(C)[nH]n(-c3ccccc3)c2=O)c(=O)[nH]1	none
NC1=NC(=O)/C(=C\c2cc([N+](=O)[O-])ccc2Cl)S1	GSTO1 counter 46 | GSTO1 confirm inactive
Nc1c(C(=O)NCc2ccco2)sc2nc3c(cc12)C(=O)CCC3	GSTO1 counter 47 | GSTO1 confirm inactive
CN(C)c1ccc(NC(=O)C(=O)C2C(=O)Nc3ccccc32)cc1 (stereo unspecified)	none
COc1cc(CNc2ccc(N3CCCCC3)cc2)ccc1OCC(=O)NC(C)(C)C	GSTO1 counter 47 | GSTO1 confirm inactive
CCC(C(=O)Nc1c(C)cc(C)cc1C)N1CCCCCC1 (stereo unspecified)	none
CSc1ccccc1NC(=O)CN(C)C(=O)c1ccc2c(c1)OCCO2	none
Oc1ccc2ccccc2c1C1Nc2cccc3cccc(c23)N1	GSTO1 counter 41.9 | GSTO1 confirm inactive
COc1ccc(OCCN2C(=O)c3cccc(N)c3C2=O)cc1	none
CCCCC[n+]1ccn(C2=C([O-])c3ccccc3C(=O)/C2=N\S(=O)(=O)c2ccccc2)c1	GSTO1 counter 75 | GSTO1 confirm 59
CCSc1nnc(NC(=O)C(C)C)s1	none
Cc1ccc(NC(=O)CC(N)=S)cc1	GSTO1 counter 56 | GSTO1 confirm inactive
CC(C)(c1ccccc1)c1ccc(OCC2CO2)cc1 (stereo unspecified)	GSTO1 counter 94 | GSTO1 confirm 91 | GSTO1 recomb ABPP inactive
CCC(CC)NC(=O)Nc1cccc(C)c1C	none

Screening data as filed in PubChem BioAssay.
